A selection: hits, their analogues and other compounds. The true share with any hit is near 1.2%.
RGS4-Gao reg: modulators of RGS4 binding to Galphao, primary screen, biochemical, multiplexed bead flow cytometry | Guanine nucleotide-binding protein G(o) subunit alpha (Homo sapiens), P09471 | actives lie on both sides | binding response (% of control), % at 10 µM | 0.33% of 220,000 active | AID 1415, 2008; in the data active = binding response below about 49% or above about 150%; inactive = in between;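 note: fluorescent Galphao activated with aluminum fluoride binding bead-coupled RGS4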
Target sequence (P09471 whole entry, looked up): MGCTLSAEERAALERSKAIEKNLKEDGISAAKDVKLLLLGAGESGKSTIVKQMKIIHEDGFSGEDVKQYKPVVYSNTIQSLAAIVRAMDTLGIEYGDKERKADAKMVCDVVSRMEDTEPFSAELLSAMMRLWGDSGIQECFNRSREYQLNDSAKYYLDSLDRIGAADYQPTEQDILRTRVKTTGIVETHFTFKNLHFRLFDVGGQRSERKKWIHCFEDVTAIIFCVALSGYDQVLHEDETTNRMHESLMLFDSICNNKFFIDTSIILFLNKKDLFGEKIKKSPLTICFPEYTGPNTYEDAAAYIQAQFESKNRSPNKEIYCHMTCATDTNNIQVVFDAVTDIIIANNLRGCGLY
Avidin fluor: green autofluorescence of compounds with avidin beads – biophysical, 488/530 nm, flow cytometry, artefact control, profiling panel. fluorescence (KMESF) at 10 µM. 0.38% of 220,000 active. compound fluorescence 488/530 nm; active compounds read high; in the data active = fluorescence above about 47
RGS7-Gao reg: RGS7-Galphao binding modulators, primary screen, biochemical, multiplexed bead flow cytometry. Guanine nucleotide-binding protein G(o) subunit alpha (Homo sapiens), P09471. actives lie on both sides. binding response (% of control), % at 10 µM. 0.35% of 220,000 active. AID 1439, 2008; in the data active = binding response below about 49% or above about 150%; inconclusive = no clear call, values can overlap the other calls; inactive = in between;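 note: fluorescent Galphao held in activated GDP-AlF4 state binding bead-coupled RGS7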
GSH bead fluor: compound fluorescence on glutathione beads, profiling panel, artefact control, biophysical, 488/530 nm, flow cytometry | GSH beads flow cytometry, compound fluorescence 488/530 nm; active compounds read high | fluorescence (KMESF) at 10 µM | 0.25% of 190,000 active; in the data active = fluorescence above about 89;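 note: glutathione beads carrying GST-tagged Bcl family fusion proteins plus one bare bead set; values are compound well signal with DMSO vehicle wells as background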
RGS16-Gao: modulators of RGS16 binding to Galphao, primary screen, biochemical, human proteins, multiplexed bead flow cytometry | Regulator of G-protein signaling 16 (Homo sapiens) + Guanine nucleotide-binding protein … | bead-based flow cytometry RGS16-Galphao binding, fluorescence; actives lie on both sides | binding response (% of control), % at 10 µM | 0.38% of 220,000 active; call rule not given here;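 note: Galphao activated by GDP with aluminum fluoride before binding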
Target sequence (O15492 whole entry, looked up): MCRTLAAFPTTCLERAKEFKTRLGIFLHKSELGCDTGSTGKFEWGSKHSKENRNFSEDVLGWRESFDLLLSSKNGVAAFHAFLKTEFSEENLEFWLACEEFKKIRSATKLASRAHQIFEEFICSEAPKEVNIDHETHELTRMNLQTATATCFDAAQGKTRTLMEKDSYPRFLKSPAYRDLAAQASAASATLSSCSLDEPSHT
Target sequence (P09471 whole entry, looked up): as the sequence (P09471 whole entry, looked up) above
RGS8-Gao reg: RGS8-Galphao binding modulators, primary screen, biochemical, multiplexed bead flow cytometry. actives lie on both sides. 0.34% of 220,000 active. Guanine nucleotide-binding protein G(o) subunit alpha (Homo sapiens), P09471. AID 1423, 2008. response (percent of control binding), % at 10 µM; in the data active = response below about 60% or above about 140%; inactive = in between;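 note: Galphao activated as the GDP aluminium fluoride complex binding bead-coupled RGS8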
Active calls of the source: *; ? = inconclusive; . = no result given; [ ] = another dose, or the depositor's remark.

SMILES | RGS4-Gao reg | Avidin fluor | RGS7-Gao reg | GSH bead fluor | RGS16-Gao | RGS8-Gao reg
Cc1ccc(C2NCCS2)cc1 (configuration not stated) | 104.4 | 4 | 105.3 | 9 | 98.0 | 74.3
COc1ccccc1N(Cc1cc(=O)[nH]c2ccccc12)C(=O)c1ccccc1 | 90.9 | 9 | ? | . | 93.1 | 97.0
CCc1nc2sc(C)c(C)c2c(=O)n1CCO | 129.9 | 52* | 120.4 | 28 | 141.5 | 104.5
CCn1c(SCC(=O)N2CCN(c3ccccc3)CC2)nnc1-c1ccncc1 | 98.2 | 4 | 101.2 | 148* | 95.4 | 98.7
CCOC(=O)CSc1nc2ccccc2c(=O)n1C1CCCC1 | 110.7 | 91* | 131.5 | 34 | 107.0 | 102.8
CC(=O)Nc1ccc(N2CCN(C(=O)c3cccs3)CC2)cc1 | 104.0 | 99* | 132.4 | 22 | 78.3 | 95.2
O=C(O)/C=C/C(=O)OC1CC2CCC1C2 (configuration not stated) | 103.3 | 8 | ? | . | 100.3 | 100.8
CCC1(C)NC(=O)N(CC(=O)Nc2sc3c(c2C(N)=O)CCC3)C1=O (configuration not stated) | 82.8 | 3 | 77.2 | 222* | 1.2 | 86.1
COc1ccc(CCN(C)Cc2ccc(OC)c(OCc3ccccc3)c2)cc1OC | 105.8 | 50* | 127.4 | 32 | 105.9 | 105.9
O=C(NN=C1CCCC1)c1ccccc1OCc1ccc(Cl)cc1 | 101.2 | . | 106.8 | 15 | 102.1 | 99.5
CCC(C)NS(=O)(=O)c1ccc(OCC(=O)NCc2cccnc2)cc1 (configuration not stated) | 103.2 | 4 | 103.8 | 257* | 64.4 | 95.2
Cc1ccc(-c2nn[nH]n2)cc1Cl | 111.9 | 8 | ? | . | 104.5 | 102.5
O=C(COC(=O)c1ccc(S(=O)(=O)NCc2ccco2)cc1)NC1CCCCC1 | 96.2 | 6 | 94.3 | 268* | 104.0 | 100.4
N#C/C(=C\c1c(Cl)cccc1Cl)c1nc2ccccc2[nH]1 | 101.3 | 9 | ? | . | 105.1 | 102.4
CCOC(=O)Nc1c(C(=O)OC)[nH]c2cccc(OC)c12 | 121.7 | 57* | 120.4 | 28 | 124.6 | 102.6
CN(C(=O)CSc1nnc(-c2ccccc2)o1)c1c(N)n(Cc2ccccc2)c(=O)[nH]c1=O | 102.2 | 12 | ? | 10 | 96.3 | 102.3
COc1ccc(OC)c(NC(=O)COC(=O)c2ccc(S(=O)(=O)N3CCOCC3)cc2)c1 | 98.8 | 7 | 98.7 | 276* | 102.1 | 100.0
Cc1nc2ccc(NC(=O)Cc3ccccc3F)cc2s1 | 114.6 | 53* | ? | 17 | 102.5 | 102.7
Cc1ccsc1C(=O)OCC(=O)NCc1ccc2c(c1)OCO2 | 103.1 | 7 | 104.4 | 261* | 105.5 | 103.5
CCCSc1sc(C(=O)OC)c(-c2cccs2)c1C#N | 93.7 | 10 | ? | . | 97.6 | 97.0
O=C(NCc1ccccn1)NC1CCCCC1 | 101.5 | 3 | 99.0 | 8 | 94.5 | 100.6
S=C(Nc1cccc2ccccc12)NC1CCCCC1 | 96.9 | 21 | 102.3 | 11 | 99.7 | 102.2
Cc1ccc(C)c(NS(=O)(=O)c2cc(C(=O)N3CCCC3)ccc2Cl)c1 | 100.2 | 7 | 96.5 | 13 | 97.2 | 104.2
CCN(CC)c1ccc(NC(=O)Cn2nnc(-c3cccc(OC)c3OC)n2)c(C)c1 | 102.8 | 8 | 95.1 | 266* | 99.8 | 99.5
O=C(COC(=O)c1ccccc1Oc1ccccc1)NCc1ccco1 | 90.7 | 7 | 97.2 | 263* | 92.4 | 100.7
SMILES | RGS4-Gao reg | Avidin fluor | RGS7-Gao reg | GSH bead fluor | RGS16-Gao | RGS8-Gao reg
O=C(CCc1nc2ccccc2c(=O)[nH]1)NC1CCN(Cc2ccccc2)CC1 | 112.2 | 9 | 111.4 | 256* | 114.8 | 106.9
CC1CC(C)CN(CC(C)(C)NS(=O)(=O)c2ccc(Cl)cc2)C1 (configuration not stated) | 97.0 | 9 | 100.8 | 41 | 110.2 | 104.8
COc1cc(-c2nnc(-c3ccccc3)o2)cc(OC)c1OC | . | . | . | 18 | . | .
Cc1occc1C(=O)NNC(=S)NCc1ccccc1 | 100.2 | 4 | 102.6 | 4 | 105.6 | 105.7
CCOC(=O)CCC(=O)Nc1cccc([N+](=O)[O-])c1 | 100.8 | 1 | 102.6 | 7 | 114.5 | 105.8
O=C(Cn1cc(C(F)(F)F)ccc1=O)Nc1cccc(S(=O)(=O)N2CCOCC2)c1 | 105.7 | 96* | 135.8 | 11 | 99.3 | 101.2
CCN(CC)CCCNC(=O)CSc1nc2c(c(C(F)(F)F)n1)CCc1ccccc1-2 | 108.8 | 64* | ? | 28 | 101.1 | 98.4
COC(=O)COc1ccc(S(=O)(=O)Nc2ccccc2C(=O)OC)cc1 | 111.0 | 63* | 146.1 | 39 | 108.0 | 103.9
O=C(OCC(=O)N1CCc2ccccc21)c1ccccc1 | 105.7 | 5 | 103.3 | 27 | 106.2 | 103.3
Cc1cc(NC(=O)CSc2nc3ccsc3c(=O)n2NC(=O)c2ccccc2)no1 | 19.3* | 1 | 25.2* | 64 | 23.2* | 38.7*
Cc1nc(C)c(-c2nnc(-c3ccc(C(C)(C)C)cc3)o2)cc1C(=O)NN | 94.6 | 3 | 94.8 | 9 | 100.3 | 98.5
Cc1ccc(NC(=O)Cn2cccc2C2=NC(c3ccccc3)CO2)cc1C (configuration not stated) | 101.2 | 14 | 96.4 | 21 | 114.4 | 104.9
O=C(O)Cc1csc(NC(=O)c2ccco2)n1 | 101.3 | 7 | 103.4 | 276* | 96.0 | 98.3
O=C(O)Cc1sc(N/N=C\c2ccncc2)nc1-c1ccccc1 | 98.4 | 9 | ? | . | 98.8 | 98.7
Cc1nnc(SCC(=O)N2CCCCC2)n1CC1CCCO1 (configuration not stated) | 104.9 | 4 | 100.9 | 94* | 111.9 | 105.9
Nc1ccc2oc(-c3ccccc3Cl)nc2c1 | 102.2 | 14 | 96.1 | 12 | 98.5 | 100.4
Cc1cc(C)n2nc(C(=O)OCCOc3cccc(Br)c3)nc2n1 | 103.2 | 8 | 102.3 | 253* | 103.2 | 102.4
CN(C)CCCNC(=O)c1cc(S(=O)(=O)N2CCOCC2)ccc1F | 165.7*[activator] | 9 | 141.5 | 31 | 172.3 | 141.6*[activator]
NS(=O)(=O)c1ccc(CCNC(=O)c2cncc(Br)c2)cc1 | 98.8 | 50* | 109.8 | 21 | 94.8 | 97.8
Cc1cccc(C(=O)Nc2nnc(SCC(=O)Nc3ccc4c(c3)oc3ccccc34)s2)c1 | 109.9 | 12 | 108.6 | 8 | 102.3 | 104.8
Cc1ccc(N(CC(=O)NCc2ccco2)C(=O)CCC(=O)Nc2ccccn2)cc1C | 100.3 | 8 | 99.0 | 254* | 103.8 | 98.0
O=C(NC1CCCC1)C1C2C=CC(C2)C1C(=O)N1CCOCC1 (configuration not stated) | 103.5 | 6 | 97.5 | 272* | 98.0 | 99.7
CCCCOC(=O)CSc1n[nH]c(=O)[nH]c1=O | 105.2 | 5 | 103.1 | 26 | 104.2 | 101.3
CN(C)C(=O)COC(=O)[C@H](Cc1ccccc1)NC(=O)c1ccco1 | 99.4 | 53* | 109.2 | 18 | 102.2 | 99.4
